Molecules are shown by their SMILES. The campaign covered roughly 200,000 compounds. About 5,100 (2.5%) were called active. Shown is part of a subset that was picked to be rich in actives. Unmarked numbers belong to inactive results.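 The calls were made as follows: active = activation above the screen-wide mean activation plus 3 SD (cut at about 130% in these data); inactive = the rest.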

The experiment is described as follows: potentiators of IFN-gamma driven STAT1 reporter – cell-based, HTS, luciferase reporter, primary screen (AID 932).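 Also: raw ratio to IFN-gamma control signal so 100% means no change and 0% no light.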 Conditions: NIH 3T3 STAT1-luciferase reporter, luminescence, at 5.5 µM, active compounds read high, 100% = IFN-gamma alone, no compound.
In the case of `CN(Cc1nc2ccc(F)cc2[nH]1)Cc1nc(CC2CC2)no1`, the activation (% of control) was 107%.

For `O=C(c1cccs1)n1nc(NCc2ccccc2)nc1NCc1ccccc1`, the activation (% of control) is 107%.

For the molecule `N/C(=N\OC(=O)CCC1CCCCC1)c1ccccn1`, the activation (% of control) was 130% (active).

For `Cc1cc(C)nc(NS(=O)(=O)c2ccc(N/C=C\C(=O)c3cccs3)cc2)n1`, the activation (% of control) was 135% (active).

For the molecule `COc1ccc(-c2cn3cccnc3n2)cc1`, the activation (% of control) was 118%.

Regarding `COc1ccc(/C=N/NC(=O)c2cccc(C(F)(F)F)c2)cc1`, the activation (% of control) was 105%.

`CCOc1cc(/C=N/O)ccc1OCc1ccccc1F`: the activation (% of control) was 104%.

Take `O=C(Nc1nc(-c2ccc(-c3ccccc3)cc2)cs1)c1cnccn1`: the activation (% of control) is 113%.

On to `O=C(CSc1cccc[n+]1[O-])NCCCc1ccccc1`, for which the activation (% of control) is 91.9%.

With `COc1cc(-c2cc(C(=O)OCC(=O)Nc3ccc4c(c3)OCO4)c3ccccc3n2)cc(OC)c1OC`, the activation (% of control) was 91.2%.

On to `Cc1ccc(-c2csc(NC(=O)Cc3cccs3)n2)cc1C`, for which the activation (% of control) was 111%.

Turning to `O=C(Cc1cccs1)Nc1nnc(C2CC2)s1`, the activation (% of control) is 90.1%.

With `CCN(CC)CC(=O)Nc1sc2c(c1C(=O)c1ccccc1C)CCC2`, the activation (% of control) was 100%.

As to `Cc1cccc(-n2cnc(C(=O)Nc3cccnc3)c2)n1`, the activation (% of control) was 140% (active).

For the molecule `Cc1cccc(N(CC(=O)Nc2ccc(-c3nc4ccc(C)cc4s3)cc2)S(C)(=O)=O)c1`, the activation (% of control) is 142% (active).

Take `Cc1cc(C(=O)CC#N)c(C)n1-c1c(C)n(C)n(-c2ccccc2)c1=O`: the activation (% of control) was 102%.

As to `Cc1ccc(S(=O)(=O)N2CCOCC2)cc1C(=O)NC(=S)N(Cc1ccccc1)C(C)C`, the activation (% of control) was 102%.

Consider `CC(/C=N/NC(=O)c1ccncc1)=C\c1ccco1`, for which the activation (% of control) is 98.5%.

With `O=C(Nc1ccc2sc3ccccc3c(=O)c2c1)c1ccccc1Cl`, the activation (% of control) was 144% (active).

`COc1ccc(CCNC(=O)CN(c2ccccc2)S(C)(=O)=O)cc1`: the activation (% of control) was 98%.

Regarding `CCCCN1C(=O)CCC(C(=O)O)C1c1ccc(OC)cc1` (stereo unspecified), the activation (% of control) is 107%.

On to `CCCNC(=O)c1ccc(Cl)c(Cl)c1`, for which the activation (% of control) is 98.4%.

Consider `O=C(NC1=NCCS1)c1ccc(Cl)s1`, for which the activation (% of control) was 141% (active).

Regarding `COc1ccc(/C=N/S(=O)(=O)c2ccccc2)cc1OC`, the activation (% of control) is 107%.

Turning to `CCCn1nc(C(=O)N2CCCc3ccccc32)c2ccccc2c1=O`, the activation (% of control) was 97.4%.

Regarding `CN1C(=O)/C(=C/C=C2\SCCN2C)OC1=S`, the activation (% of control) is 158% (active).

As to `O=C(Nc1ccccc1)c1nnsc1S(=O)(=O)c1ccc(Cl)cc1`, the activation (% of control) was 90%.

Take `CCN(CC)C(=O)C(=O)Nc1cccc(Br)c1`: the activation (% of control) is 129% (active).

For the molecule `CC1COc2ccccc2N1C(=O)c1cccnc1Cl` (stereo unspecified), the activation (% of control) is 98.3%.

For `Cc1cccc(NC(=O)c2ccc3nsnc3c2)c1C`, the activation (% of control) was 104%.

With `CCn1c(CSc2nc(C)cc(C)n2)nnc1SCC(N)=O`, the activation (% of control) is 103%.

Take `O=C(CSc1nnc(-c2cnccn2)n1Cc1ccco1)c1ccc(Cl)c(Cl)c1`: the activation (% of control) is 94.7%.

For `CCCCc1ccc(NC(=S)NCCCN2CCOCC2)cc1`, the activation (% of control) is 96.5%.

On to `Cc1ccc(NC(=O)O/N=C/c2cccc([N+](=O)[O-])c2)cc1`, for which the activation (% of control) is 113%.

With `O=C(NCc1ccncc1)NC12CC3CC(CC(C3)C1)C2`, the activation (% of control) is 94.6%.

As for `CC(C)c1nc(CNC(=O)CC2C(=O)NCCN2Cc2ccoc2)cs1` (stereo unspecified), the activation (% of control) is 101%.

`CCOC(=O)Cc1csc(NC(=O)COc2ccc3c(C)cc(=O)oc3c2)n1`: the activation (% of control) is 102%.

As to `CCOC(=O)C1CCN(CCC(=O)Nc2cccc(C)c2)CC1`, the activation (% of control) is 98.8%.

Consider `Cc1cccc(NC(=O)c2cc(N3C(=O)CCC3=O)ccc2Cl)n1`, for which the activation (% of control) is 98.4%.

Take `CC(C)(C)C(=O)NCCCNc1ccc([N+](=O)[O-])cc1`: the activation (% of control) was 112%.

For the molecule `Cc1ccc(NC(=S)N(CCCN2CCCC2)Cc2cccn2Cc2ccc(Cl)cc2)cc1`, the activation (% of control) was 85.3%.

Take `O=C(N/N=C/c1ccc([N+](=O)[O-])cc1)C(=O)N1CCCC1`: the activation (% of control) is 107%.

`CCOc1cc2[nH]c(=O)n(Cc3ccc(C(=O)NCCCN4CCCC4=O)cc3)c(=O)c2cc1OCC`: the activation (% of control) was 92.1%.

Turning to `COc1cccc(C(=O)NNC(=O)c2ccccc2Br)c1`, the activation (% of control) is 98.2%.

As for `COc1ccc2oc(-c3cccc(NC(=O)CSc4ccc(Cl)cc4)c3)nc2c1`, the activation (% of control) was 163% (active).

For `Cc1ccc(S(=O)(=O)N2CCC(C(=O)NCC3CCCO3)CC2)cc1` (stereo unspecified), the activation (% of control) was 99.9%.

For the molecule `Cc1ccc(NC(=O)CNCc2ccccn2)cc1S(=O)(=O)N(C)C`, the activation (% of control) is 97.7%.

As for `Cc1csc(NC(=O)CSc2ccc(-c3ccc(F)cc3)nn2)n1`, the activation (% of control) was 112%.

As for `CCOC(=O)N1CCN(C(=O)C2CCN(Cc3ccc(OC)cc3OC)CC2)CC1`, the activation (% of control) was 94.7%.

As to `O=C(COc1ccccc1Cl)Nc1ccc(C(=O)c2ccc(C(=O)O)cc2)cc1`, the activation (% of control) is 98%.

Consider `O=C(Nc1ccccc1)c1cc2ccccc2[nH]1`, for which the activation (% of control) was 137% (active).

For `C=CCN(c1ccc(Cl)cc1)S(=O)(=O)c1cccc(C(=O)OCC(=O)N(C)C)c1`, the activation (% of control) is 97.2%.

Turning to `Cn1cccc1C(C#N)c1ccccc1C#N` (stereo unspecified), the activation (% of control) was 100%.

Turning to `Cc1c(Br)ccc(NC(=O)COc2ccccc2C(N)=O)c1C`, the activation (% of control) was 97.9%.

As for `CC(=O)c1sc(NC(=O)c2ccc(C)cc2)nc1C`, the activation (% of control) was 161% (active).

`CCCc1cc(-c2nc(-c3ccc(C)cc3)cs2)ccn1`: the activation (% of control) is 99.8%.

In the case of `CSc1ccccc1NC(=O)CN(C)CC(=O)Nc1cccc(Br)c1`, the activation (% of control) is 89.3%.

Regarding `CCOC(=O)c1sc2nc(SC)nc(-c3ccccc3)c2c1N`, the activation (% of control) was 90%.

With `COc1ccc(N/N=C2/CCCCC2=O)cc1`, the activation (% of control) was 105%.

For `COc1ccccc1-c1nnc(NC(=O)c2ccc3ncsc3c2)o1`, the activation (% of control) is 122%.

`COc1ccc(CCn2ccc(O)c(Cc3ccc(Cl)cc3Cl)c2=O)cc1OC`: the activation (% of control) was 92.6%.

Regarding `Cc1nn(C)c(C)c1CN(C(=O)CCc1nnc(Cc2c[nH]c3ccccc23)o1)C(C)C`, the activation (% of control) was 99.9%.

For `COc1ccc(NC(=O)/C(C#N)=C\c2cc(OC)c(OCc3ccc(C(=O)O)cc3)cc2Br)cc1`, the activation (% of control) is 96.6%.

Consider `COc1cc(/C=N/n2c(C)n[nH]c2=S)ccc1OCc1ccccc1`, for which the activation (% of control) is 144% (active).

For `COc1ccc(C2=NN(c3nc4ccccc4s3)C(=O)C2)cc1`, the activation (% of control) is 101%.

As for `CSc1nc2ccc(NC(=O)c3c(F)cccc3F)cc2s1`, the activation (% of control) was 145% (active).

With `Cc1cc(C(=O)Nc2ccccc2N2CCOCC2)c2ccccc2n1`, the activation (% of control) is 102%.

Regarding `CCCC(NC(=O)c1ccco1)c1nc2ccccc2[nH]1` (stereo unspecified), the activation (% of control) was 97.5%.

Take `CC(C)(C)c1ccc(/C=C/C(=O)Nc2ncccn2)cc1`: the activation (% of control) was 138% (active).

As to `COc1ccccc1-n1c(=S)[nH]c2c(sc(=S)n2-c2ccc(C)cc2C)c1=O`, the activation (% of control) was 97.7%.

Consider `O=C(NC1CC1)c1cccc(Br)c1`, for which the activation (% of control) is 98.5%.

Consider `COc1ccc2nc(SCc3ccccc3)nc(C)c2c1`, for which the activation (% of control) is 188% (active).

Consider `C=CCn1c(COc2ccc(F)cc2)nnc1SCC(=O)Nc1cccc(S(N)(=O)=O)c1`, for which the activation (% of control) was 97.8%.

Take `Cc1ccc(NC(=O)CCOc2ccccc2)cc1S(=O)(=O)Nc1ccccc1Cl`: the activation (% of control) is 98.8%.

For the molecule `Cc1c(Cl)cccc1NC(=S)N(Cc1ccccc1)Cc1cccnc1`, the activation (% of control) is 94.9%.

As for `O=c1c(-c2ccccc2)coc2c(CN3CCOCC3)c(O)ccc12`, the activation (% of control) is 100%.

Turning to `CCOC(=O)c1c(NC(=S)NC(=O)/C=C/c2cccs2)sc(C)c1C`, the activation (% of control) was 105%.

Turning to `O=C(N/N=C/c1ccccn1)C12CC3CC(CC(C3)C1)C2`, the activation (% of control) was 103%.

As for `O=C(c1cnn(-c2ccc(Cl)cc2)c1)c1ccccc1O`, the activation (% of control) was 137% (active).

As for `CCCC(=O)N1c2ccc(-c3csc(N)n3)cc2CC1C` (stereo unspecified), the activation (% of control) was 150% (active).

As to `COc1ccc2c(c1)CC[C@@H]1[C@@H]2CC[C@]2(C)C(=O)CC[C@@H]12`, the activation (% of control) is 106%.

Turning to `C=CCn1c(C)cc(C2=NNC(=NCC)SC2)c1C`, the activation (% of control) was 15.6%.

With `CSCC(NS(=O)(=O)c1ccc(C)cc1)C(=O)O` (stereo unspecified), the activation (% of control) was 105%.

Regarding `Nc1nc(NCCCN2CCOCC2)nc(Nc2ccccc2)c1[N+](=O)[O-]`, the activation (% of control) was 103%.

In the case of `COc1ccc(Nc2nc(-c3ccccc3)cs2)cc1`, the activation (% of control) is 142% (active).

For the molecule `CCc1nc(Nc2ccc3nccnc3c2)c2oc3ccccc3c2n1`, the activation (% of control) was 98.2%.

As to `O=C(O)c1ccc2c(c1)C(=O)N(c1ccc(/C=C/C(=O)c3ccccc3)cc1)C2=O`, the activation (% of control) is 99.8%.

With `COc1cc(/C=N/N=C(\N)c2nonc2N)cc(OC)c1OC`, the activation (% of control) is 102%.

Consider `Cc1ccc(Oc2cnn(-c3ccccc3)c(=O)c2Br)cc1`, for which the activation (% of control) was 108%.

As for `Cc1ccc(NC(=O)c2sccc2C)cc1[N+](=O)[O-]`, the activation (% of control) is 138% (active).

As for `CC(=O)c1sc(N/N=C/c2ccc(C(C)C)cc2)nc1C`, the activation (% of control) was 158% (active).

Consider `N/C(=N\OC(=O)c1ccc([N+](=O)[O-])cc1)c1ccccn1`, for which the activation (% of control) is 81.4%.

On to `COc1ccc(C)cc1NC(=O)CSc1nnc(CC(=O)Nc2ccccc2F)n1C`, for which the activation (% of control) is 92.1%.

As for `Cc1ccccc1NC(=O)NNC(=O)OC(C)(C)C`, the activation (% of control) was 103%.

For the molecule `COc1ccc(/C=C/C(=O)N2CCCC2)cc1OC`, the activation (% of control) was 84.7%.

For `O=C(Nc1cccc(-c2nnc(-c3ccccc3)o2)c1)C1CCCO1` (stereo unspecified), the activation (% of control) was 120%.

Source of the values: PubChem BioAssay AID932 (The Scripps Research Institute Molecular Screening Center, 2007).
